Many of the other results were omitted from the sample, so hits are more common in it than they were.
ST2 IL33 inh – inhibitors of human ST2 (IL1RL1) binding to IL-33, primary screen, biochemical, AlphaLISA; AlphaLISA ST2-Fc/biotin-IL-33 interaction, 1 h; inhibition, % for hits at 17 µM; actives 2.3% (n = 78,000); in the data active = inhibition above about 30%
Target sequence (Q01638 whole entry, looked up): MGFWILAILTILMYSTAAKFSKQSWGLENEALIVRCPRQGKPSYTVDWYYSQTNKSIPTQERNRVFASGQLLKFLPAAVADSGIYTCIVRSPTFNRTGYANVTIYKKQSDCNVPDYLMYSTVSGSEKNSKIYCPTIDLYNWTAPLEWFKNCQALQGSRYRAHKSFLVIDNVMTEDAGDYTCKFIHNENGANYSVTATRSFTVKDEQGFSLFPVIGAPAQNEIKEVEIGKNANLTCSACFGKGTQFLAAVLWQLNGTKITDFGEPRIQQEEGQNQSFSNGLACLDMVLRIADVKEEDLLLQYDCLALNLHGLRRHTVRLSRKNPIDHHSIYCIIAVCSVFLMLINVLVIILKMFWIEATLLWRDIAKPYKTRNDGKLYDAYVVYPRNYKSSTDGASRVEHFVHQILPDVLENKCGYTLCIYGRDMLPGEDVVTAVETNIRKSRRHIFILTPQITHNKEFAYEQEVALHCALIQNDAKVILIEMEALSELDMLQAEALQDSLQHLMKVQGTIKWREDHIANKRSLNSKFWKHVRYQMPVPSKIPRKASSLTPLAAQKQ
Of the large screens only hits and unclear results are named; the others gave an inactive call; ! = repeats disagree.

CC(C)C(NS(=O)(=O)c1cccs1)C(=O)NC1CCCCCC1 (stereo not drawn)	none
COc1c(/C=C2/OC(=O)c3c2cc(C)[nH]c3=O)ccc(Cl)c1Cl	none
CCOc1ccc(S(=O)(=O)N=C2C=C(Nc3ccc(OC)cc3)C(=O)c3ccccc32)cc1	ST2 IL33 inh 93%
CC1=C(C(=O)Nc2ccc(C)cn2)C(c2cccnc2)C2=C(CC(C)(C)CC2=O)N1 (stereo not drawn)	none
Cc1cc(N2CCC(C)CC2)nc2ccc(NC(=O)c3ccc4c(c3)OCO4)cc12	none
CCN(CC)c1ccc(C2Oc3nc(SC)nnc3-c3ccccc3N2C(C)=O)c(OC)c1 (stereo not drawn)	ST2 IL33 inh 36.0%
Cc1cc(Br)cc2c1N(C)C(=O)C2=O	none
c1ccc(-n2cccc2CNC2CCCc3nc(-c4cccnc4)ncc32)nc1 (stereo not drawn)	none
Cc1nn(-c2ccccc2)c(Cl)c1C(=O)NCCO	none
O=C(Nc1ccc(Br)cc1)c1ccc(Cl)cc1Cl	none
Cc1cccc(C)c1N(CC(=O)Nc1cccc(Cl)c1C)S(C)(=O)=O	none
COc1ccccc1C1CC(=O)N2CN(c3ccc(F)cc3)CSC2=C1C#N (stereo not drawn)	none
COc1ccc(-c2cc(N3CCN(S(=O)(=O)c4ccc(OC)c(Cl)c4)CC3)ncn2)cc1	none
O=C(Nc1ccc(N2CCCC2)cc1)C(Cl)(Cl)Cl	ST2 IL33 inh 38%
O=C1OC(Nc2ccc(Cl)cc2Cl)c2ccccc21 (stereo not drawn)	none
N#Cc1c(NC(=O)c2cc(-c3ccc4c(c3)OCO4)on2)sc2c1CCC2	none
CCOc1ccc(C(O)=C2C(=O)C(=O)N(c3nnc(C)s3)C2c2ccccc2F)cc1 (stereo not drawn)	none
Cc1ccc(OCCCN2CCCCC2)c([N+](=O)[O-])c1	none
O=c1cc(-c2ccccc2)c2ccc(O)cc2o1	none
O=C(c1cc(O)c(O)c([N+](=O)[O-])c1)c1ccccc1F	none
Cc1cc(NC(=O)C2CC2)nc2c1c(=O)oc1ccccc12	none
Cc1ccc(NC(=O)c2cnc3scc(C)n3c2=O)cc1C	none
COc1ccc(Br)cc1/C=C1/SC(N2CCOCC2)=NC1=O	none
O=[N+]([O-])c1cc2c(cc1C=Nc1ccc(O)c(-c3nc4ccccc4o3)c1)OCO2	ST2 IL33 inh 35%
CCOc1ccc(NC2=CC(=NS(=O)(=O)c3ccc(OCC)cc3)c3ccccc3C2=O)cc1	ST2 IL33 inh 93%
CCOc1ccc(NC(=O)c2cccc([N+](=O)[O-])c2)cc1	none
O=C(NCCNC(=O)c1ccc2c(c1)OCO2)c1ccc2c(c1)OCO2	none
CCn1ncnc1CN1CCC(Cc2nn(C)c(=O)n2CC)CC1	none
Cn1c(=O)c2c(nc(SCc3ccc(C(C)(C)C)cc3)n2C)n(C)c1=O	none
CC1=C(C(=O)Nc2nc3ccccc3s2)C(c2ccc([N+](=O)[O-])cc2)C2=C(CCCC2=O)N1 (stereo not drawn)	none
CC(C)(Oc1ccc(Cl)cc1)C(=O)Nc1ccc(Cl)cc1F	none
CC(C)CC(C(=O)Nc1cccc(C(F)(F)F)c1)N1C(=O)c2ccccc2C1=O (stereo not drawn)	none
C=CCSc1nnc2c(n1)OC(c1ccncc1)N(C(C)=O)c1ccccc1-2 (stereo not drawn)	none
Cc1ccc(NC2SC(=O)N(c3ccccc3)C2=O)cc1 (stereo not drawn)	none
CCSc1ccc(C(=O)O)cc1[N+](=O)[O-]	none
Nc1nnc(CCCNC(=O)C2CCCN(C3CCCCC3)C2)s1 (stereo not drawn)	none
CNC(=O)c1cc2c(cn1)[nH]c1ccccc12	none
O=C1C(Nc2cccc(C(F)(F)F)c2)=C(N2CCOCC2)C(=O)c2ccccc21	ST2 IL33 inh 67%
CCc1ccc(NC(=O)c2ccc(OC)c(Cl)c2)cc1	none
O=C(NCc1cnc2c(c1)CCC2)C1CC(=O)N(Cc2ccccn2)C1 (stereo not drawn)	none
COc1cccc(OC)c1OC	none
Cc1c(N=Cc2cc([N+](=O)[O-])ccc2N2CCCCC2)c(=O)n(-c2ccccc2)n1C	ST2 IL33 inh 44%
CC(=O)NC(C)c1nc2ccccc2n1CC(C)C (stereo not drawn)	none
CC(=O)Cn1c(Br)nc2c1c(=O)n(C)c(=O)n2C	none
COC(=O)[C@@H]1Cc2ncn(Cc3ccc(Cl)cc3)c2CN1C(=O)c1ccccc1OC	none
O=C(Nc1ccccn1)c1cccc(S(=O)(=O)N2CCCCC2)c1	none
CN(CC1CCCO1)c1nc(-c2ccc([N+](=O)[O-])cc2)cs1 (stereo not drawn)	ST2 IL33 inh 54%
CCOc1ccccc1N1CCN(Cc2ccc([N+](=O)[O-])cc2)CC1	none
CCOC(=O)C1C(=O)C=C(c2ccc(OC)c(OC)c2)CC1c1ccccc1C (stereo not drawn)	none
COc1ccc(C(=O)CSc2nnc(C(O)c3ccccc3)n2-c2ccccc2)cc1 (stereo not drawn)	none
Cc1ccc2oc(-c3ccc(F)cc3)nc2c1	none
Cn1cnnc1SCC(=O)Nc1ccc(Br)cc1	none
CCOc1ccc(CNC(=O)CN2C(=O)C(CC)=C(c3ccc(OC)cc3)S2(=O)=O)cc1OC	none
O=C(CN1CCN(Cc2ccc(F)cc2Cl)S1(=O)=O)Nc1ccccc1	none
CCOc1cccc2c1OC1(C)C(C)C2NC(=O)N1c1ccc(Cl)cc1 (stereo not drawn)	none
Cc1ccc(N=Cc2nc(-c3ccccc3)oc2O)cc1Cl	none
Cc1cc2c(cc1O)NC(=O)CC2c1cc(=O)n2c3c(cccc13)CCC2 (stereo not drawn)	none
O=C1NC(=Nc2ccccc2Cl)SC1(CO)CO	none
O=C(CCSc1ccccc1)Nc1ccccc1F	none
COc1ccccc1N1CCN([C@H]2[C@@H]3OC[C@@H](O3)[C@@H](NCc3cnc4ccccc4c3)[C@@H]2O)CC1	ST2 IL33 inh 30%
COc1ccc2nc3oc(C(=O)Nc4ccc(OC)c(Cl)c4)cc3cc2c1	ST2 IL33 inh 37%
COc1ccc(NS(=O)(=O)c2ccc(N=Cc3cc(Br)ccc3O)cc2)nn1	none
CCSC1=N/C(=C2\C=Cc3ccccc3N2CC)C(=O)S1	ST2 IL33 inh 73%
CCOc1ccc(S(=O)(=O)N=C2C=C(Nc3cccc(C)c3)C(=O)c3ccccc32)cc1	ST2 IL33 inh 90.0%
Cc1nn(Cc2ccc(F)cc2)c(C)c1NC(=O)CCCn1nc(C)c([N+](=O)[O-])c1C	none
CCC1CCCCN1CCCNC(=O)c1cc(-c2ccncc2)nc2ccccc12 (stereo not drawn)	none
O=C(O)CSc1nnnn1-c1ccccc1	none
Cc1cc(NC(=O)CSc2nncn2C)ccc1Cl	none
c1nc(Nc2ccc(N3CCCCC3)cc2)c2c3c(sc2n1)CCCC3	ST2 IL33 inh 58.0%
O=[N+]([O-])c1ccc(N2CCN(CCO)CC2)cc1	none
C=CCSc1nnc2c(n1)OC(c1ccc(OC)cc1OC)N(C(C)=O)c1ccccc1-2 (stereo not drawn)	ST2 IL33 inh 30.0%
CCOc1ccccc1Nc1c2c(nc3ccccc13)CCC2	none
